Bioassay records deposited in PubChem by Sanford-Burnham Center for Chemical Genomics.
Compounds with a hit are over-represented: about 28% of the library has one in this group of screens.
CYP2C19 activ: human CYP2C19 activators, primary screen, biochemical, luminescence | Cytochrome P450 2C19 (Homo sapiens), P33261 | recombinant CYP2C19, luciferin-H EGE luminescence; hits give high values; 0 = fully inhibited enzyme, 1 = untreated enzyme | activation factor at 5 µM | 96,000 tested, under 10 active;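 active = activation factor of at least 2 at 5 µM in the primary screen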
CD11b adhes inh: inhibitors of CD11b/CD18 adhesion to fibrinogen, primary screen, K562 cells, luminescence | Integrin beta-2 (Homo sapiens) + Integrin alpha-M (Homo sapiens), P05107+P11215 | ATPlite luminescence; Mn2+ added to activate the integrin | inhibition, % at 10 µM | actives 0.54% (n = 93,000);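 active = primary inhibition of 50% or more at 10 µM, then 40% or more on retest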
CYP2C9 act: human CYP2C9 activators, primary screen, biochemical, luminescence. Cytochrome P450 2C9 (Homo sapiens), P11712. recombinant CYP2C9, luciferin-H conversion; hits give high values; factor 1 = untreated enzyme, 0 = blocked. activation factor at 5 µM. actives 1.4% (n = 96,000);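 active = activation factor of 2 or more for CYP2C9 at a 5 µM dose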
Target sequence (P11712 whole entry, looked up): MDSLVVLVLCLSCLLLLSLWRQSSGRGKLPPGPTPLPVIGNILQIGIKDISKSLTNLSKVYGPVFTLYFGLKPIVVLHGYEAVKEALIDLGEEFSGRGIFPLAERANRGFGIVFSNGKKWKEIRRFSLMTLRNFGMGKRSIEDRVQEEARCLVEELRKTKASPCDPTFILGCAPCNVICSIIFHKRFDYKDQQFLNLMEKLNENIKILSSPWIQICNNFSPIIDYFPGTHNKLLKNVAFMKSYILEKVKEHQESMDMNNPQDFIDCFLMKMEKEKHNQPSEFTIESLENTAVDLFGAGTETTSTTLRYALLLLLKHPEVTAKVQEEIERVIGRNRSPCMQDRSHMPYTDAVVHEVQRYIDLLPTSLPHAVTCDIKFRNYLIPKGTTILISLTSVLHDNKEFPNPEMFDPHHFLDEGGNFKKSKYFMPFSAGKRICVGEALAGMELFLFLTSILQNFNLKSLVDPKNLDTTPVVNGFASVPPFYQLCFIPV
CYP2C9 inh: blockers of cytochrome P450 2C9 activity – biochemical, luminescence, ADME assay, primary screen. actives 20% (n = 96,000). inhibition, % at 5 µM. P11712. CYP2C9 Supersomes, luciferin-H conversion;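 active = blocking of liver enzyme CYP2C9 beyond about 50% at 5 µM, limit read from the data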
CYP2C19 inh: blockers of cytochrome P450 2C19 activity – biochemical, luminescence, ADME assay, primary screen. inhibition, % at 5 µM. actives 21% (n = 96,000). CYP2C19 Supersomes, luciferin-H EGE luminescence, 30 min. P33261;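 active = CYP2C19 inhibition above a set limit at 5 µM in the primary screen, cut at about 50% in these data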
Mac1 fbg enh: enhancers of CD11b/CD18 adhesion to fibrinogen, primary screen, K562 cells, luminescence. Integrin beta-2 (Homo sapiens) + Integrin alpha-M (Homo sapiens), P05107+P11215. ATPlite luminescence. activation, % at 10 µM. actives 0.07% (n = 93,000). AID 1499, 2009;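 active = 10 µM primary screen giving 50% or more activity, confirmed by 40% or more on retest at that dose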
Of the large screens only hits and unclear results are named; the others gave an inactive call.

CCc1sc(C(=O)N2CCN(S(C)(=O)=O)CC2)cc1Br	none
Cc1nc(CN2CCCC2=NC#N)n(-c2ccccc2)n1	none
CCOC(=O)/C(C#N)=C1/C=CN(Cc2ccccc2)C=N1	CYP2C9 inh 57, CYP2C19 inh 68
O=C1CC(SC(=Nc2ccccc2)Nc2ccccc2)C(=O)N1c1cccc(Cl)c1 (configuration not stated)	none (no result: CD11b adhes inh, Mac1 fbg enh)
COC(=O)C1=C(C)NC(=O)NC1C1CC=CCC1 (configuration not stated)	none
COc1ccc(C(=O)NCC(=O)OCC(=O)Nc2cc(OC)ccc2OC)cc1	CYP2C19 inh 71
COCCn1nnnc1C(C(C)C)N1CCC(Cc2ccccc2)CC1 (configuration not stated)	CYP2C9 inh 55.8, CYP2C19 inh 90.6
CCS(=O)c1ccccc1C(=O)O (configuration not stated)	none
Oc1cccc2ccc[n+](CC(O)Cn3c4ccccc4c4ccccc43)c12 (configuration not stated)	none (no result: CYP2C19 activ, CYP2C9 act, CYP2C9 inh, CYP2C19 inh)
COc1ccc(CNC(=O)CCS(=O)(=O)c2cccc3nonc23)cc1	CYP2C19 inh 74
Cc1ccc(S(=O)(=O)N2Cc3ccccc3CC2C(=O)Nc2cc(C)on2)cc1 (configuration not stated)	CYP2C9 inh 84.6, CYP2C19 inh 82.8
CN1CCN(/C(=N\S(=O)(=O)c2ccc(F)cc2)c2ccccc2)CC1	none
O=C(NCCNC(=O)c1cc(OCC(F)(F)F)ccc1OCC(F)(F)F)Nc1ccccc1	CYP2C9 inh 56.7 (no result: CD11b adhes inh, Mac1 fbg enh)
COCCn1nnnc1CN(CCc1ccccc1)Cc1cc2ccc(C)cc2[nH]c1=O	none
CCCOc1ccc(C(=O)c2nc3c(n2O)CCCC3)cc1	none
CC(=O)Nc1ccc(S(=O)(=O)NC(C(=O)O)C2=CCC=CC2)cc1 (configuration not stated)	none
Cc1ccc(Oc2cc(C)nc(-c3ccccc3O)n2)cc1	CYP2C9 inh 79, CYP2C19 inh 76
O=C(c1ccc(Br)o1)N1CCN(c2ccc3nnc(-c4ccc(F)cc4)n3n2)CC1	CYP2C9 inh 67.0
CC(C)(C)OC(=O)NCCc1nnc(SCc2ccc(Cl)cc2)o1	CYP2C9 inh 53.9
O=C(NCC1(c2ccccc2)CCCC1)c1cccc(Br)c1	none (no result: CD11b adhes inh, Mac1 fbg enh)
CC(C)(C)n1nnnc1C(c1cccnc1)N1CCN(c2ccccc2)CC1 (configuration not stated)	CYP2C19 inh 59.4 (no result: CD11b adhes inh, Mac1 fbg enh)
CN1CCN(c2cc(N3CCc4ccccc4C3)c(F)cc2[N+](=O)[O-])CC1	none (no result: CYP2C19 activ, CYP2C9 act, CYP2C9 inh, CYP2C19 inh)
Cc1oc(-c2ccccc2F)nc1CSCC(=O)NCc1ccc2c(c1)OCO2	CYP2C9 inh 75, CYP2C19 inh 78
c1ccc(Cn2nnc3c(Nc4ccc5c(c4)OCO5)nc(C4CC4)nc32)cc1	none
O=S(=O)(c1ccc2nc(COc3ccccc3)[nH]c2c1)N1CCOCC1	none
O=C(NC(Cc1ccccc1)c1nc2ccccc2[nH]1)C1CC(=O)N(c2ccc3c(c2)OCCO3)C1 (configuration not stated)	CYP2C19 inh 81.1
COc1ccc(CNC(=O)CSc2nc3nc(C)cc(C)n3n2)cc1	CYP2C9 inh 61
O=C(Nc1cc(C(F)(F)F)ccc1N1CCOCC1)c1cccs1	CYP2C19 inh 59
O=C(c1cc2ccccc2o1)N1CCN=C1SCc1cccc(F)c1	none
